Unmarked numbers belong to inactive results. Records with an inconclusive call do not appear. Activity calls are given as the source filed them. Unless noted, calls follow the shape of the dose curve; as a rule, active = well fitted curve in either direction with a large enough effect (not every such curve was filed as active); inconclusive = small, poorly fitted or top-dose-only effect, or another doubt; inactive = flat fitted curve, though single readings scatter.
Key:
[1] = AP1 Signaling Pathway (AID 357); settings: ME-180 AP-1-bla reporter, EGF-induced, beta-lactamase ratio, 5 h; at 17.2 µM (top of the series) unless noted;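 also: ME-180 reporter cells stimulated with EGF at its EC50 level; % is scaled to controls: 0 for no effect and ±100 for the full control effect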
How it was run: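 A ratiometric CCF4 readout (405 nm excitation; 460 and 530 nm emission) quantified AP-1-driven beta-lactamase in ME-180 cells after 5 h with compound and EC50 EGF; AC50 values were derived for activators and inhibitors.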

[2] = NFAT Signaling Pathway (AID 444); settings: Jurkat NFAT-bla M1, carbachol, beta-lactamase ratio, 5 h; at 17.2 µM (top of the series) unless noted;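 also: carbachol stimulus at about its EC50 of 1 µM final; % is scaled to controls: 0 for no effect and ±100 for the full control effect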
How it was run: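 Jurkat cells with NFAT-driven β-lactamase reporter and co-expressed M1 receptor, stimulated with carbachol (final 1 uM, ~EC50), compound titration, 5 h at 37 °C. CCF4 loaded 1 h at RT; 460/530 nm ratio gave %activity and AC50.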

[3] = Stat Signaling Pathway (AID 446); settings: ME-180 SIE beta-lactamase reporter, IL-6 stimulated, 5 h; at 17.2 µM (top of the series) unless noted;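 also: ME-180 cervical cancer cells given 40 pM IL-6 alongside compound; SIE-controlled beta-lactamase reporter measured as 460/530 nm FRET emission ratio; % is scaled to controls: 0 for no effect and ±100 for the full control effect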
How it was run: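 ME-180 cells carrying a SIE-driven beta-lactamase reporter are stimulated with 40 pM IL-6 for 5 h at 37C in the presence of compound. The 460/530 nm FRET substrate ratio is read after 2.5 h at RT. Data are normalised to 300 pM IL-6 and to 125 nM JAK inhibitor controls.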

[4] = target: Mitogen-activated protein kinase 10 (Mus musculus) (UniProt Q61831); assay: JNK3 AlphaScreen Assay (AID 530);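 also: kinase came from lysate of stimulated human HepG2 cells; signal reports phosphorylation of biotinylated GST-cJun 1-79 at Ser73 with 10 µM ATP; % is scaled to controls: 0 for no effect and ±100 for the full control effect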
How it was run: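 Pre-activated (IL-1β/TNFα) JNK3 in HepG2 lysates phosphorylates biotin-GST-cJun(1-79), 10 uM ATP; anti-phospho-cJun(Ser73) AlphaScreen read at room temperature, pH 7.6 Tris buffer. Compounds pre-incubated 15 min as titrations.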

[5] = target: 3',5'-cyclic-AMP phosphodiesterase 4B (Homo sapiens) (UniProt Q07343); assay: qHTS Assay for Inhibitors of PDE-IV (AID 607; active = well fitted activation curve with a large enough effect in the main read-out, with a control signal flat, not every such curve was filed as active; also: % of control where 0% means no effect)
How it was run: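 HEK293 ACTOne cells with CNG channel (1000/well), endogenous PDE4; membrane potential dye, compounds up to 22.9 uM final. Fluorescence Ex 535/Em 590; RO 20-1724 (100 uM final) as reference.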

[6] = target: ATP-dependent 6-phosphofructokinase (Trypanosoma brucei brucei) (UniProt O15648); assay: qHTS Assay to Find Inhibitors of T. brucei phosphofructokinase: hit validation (AID 492961; active = well fitted curve in the direction sought with a large enough effect; an effect the other way counts as inactive or inconclusive)
How it was run: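 Inhibition of parasite PFK is measured as reduced ADP formation, quantified via luciferase after ATP depletion. Assay used 0.1 mM ATP, 0.5 mM F6P, 1.25 nM enzyme, 45 min incubation.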

[7] = target: Ubiquitin carboxyl-terminal hydrolase 1 (Homo sapiens) (UniProt O94782); assay: Inhibitors of USP1/UAF1: Pilot qHTS (AID 504865; active = well fitted curve in the direction sought with a large enough effect; an effect the other way counts as inactive or inconclusive;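 also: rhodamine fluorescence freed from ubiquitin-rhodamine substrate followed over time; top concentration of the series differs between compounds; % is scaled to controls: 0 for no effect and ±100 for the full control effect; nearly all actives have a fitted effect of over 35% in size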)
How it was run: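 USP1/UAF1 complex at 1 nM preincubated 15 min at room temperature with compound, then Ub-Rho substrate added at 150 nM final. Fluorescence (480/540 nm) read kinetically in 50 mM HEPES pH 7.8, 0.5 mM EDTA, 1 mM TCEP, 0.1 mg/ml BSA, 0.01% Tween-20.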

[8] = target: Luciferin 4-monooxygenase (Photinus pyralis) (UniProt P08659); assay: Biochemical firefly luciferase enzyme assay for NPC (AID 624030; active = well fitted curve in the direction sought with a large enough effect; an effect the other way counts as inactive or inconclusive;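 also: purified P. pyralis luciferase at 10 nM with luciferin and ATP substrate; 0% = DMSO and -100% = full luciferase inhibition by PTC124 control; nearly all actives have a fitted effect of over 70% in size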)
How it was run: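 Purified P. pyralis luciferase at 10 nM in 50 mM Tris Acetate (final), luminescence read within 5 minutes of enzyme addition to compounds. Activity normalised to PTC124 versus DMSO; concentration-response curves classed by r2, magnitude and activity.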

[9] = S16 Schwann cell viability assay (CellTiter-Glo assay) (AID 624031; active = well fitted curve in the direction sought with a large enough effect; an effect the other way counts as inactive or inconclusive;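 also: native untransfected S16 rat Schwann cells; cellular ATP luminescence as a viability measure; plate controls were DMSO-treated cells for no effect and cell-free wells for full effect; nearly all actives have a fitted effect of over 70% in size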)
How it was run: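 Rat S16 Schwann cells without reporter constructs received compound or DMSO for 24 h at 37 °C under 5% CO2. Cellular ATP was then quantified by CellTiter-Glo luminescence, with vehicle wells defined as 0% activity and cell-free wells as reference.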

[10] = S16 Schwann cell PMP22 intronic element firefly luciferase assay (AID 624032; active = well fitted curve in the direction sought with a large enough effect; an effect the other way counts as inactive or inconclusive;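 also: plate controls were DMSO for no effect and PTC124 positive control mean for full effect; nearly all actives have a fitted effect of over 30% in size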)
How it was run: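 Rat S16 Schwann cells stably carrying firefly luciferase driven by a PMP22 intronic element, in 10% FBS, treated 24 h at 37 C. ONE-Glo luminescence normalized to PTC124 control and DMSO (0%); curves classed by r2, magnitude and activity.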

[11] = S16 Schwann cell PMP22 intronic element beta-lactamase assay (AID 624044; calls by dose curve;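 also: 0% = DMSO and -100% = potassium clavulanate positive control; nearly all actives have a fitted effect of over 15% in size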); settings: S16 rat Schwann cells, PMP22 element beta-lactamase FRET, 24 h; ratio activity, negative = inhibition: at 38.3 µM (top of the series)
How it was run: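 Rat S16 Schwann cells with beta-Lac driven by a PMP22 intronic element, compound-treated 24 h at 37 °C. LiveBLAzer FRET B/G read: 460 nm normalized to potassium clavulanate vs DMSO; 535 nm FRET as viability; concentration-effect curves classified.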

ATS189 = assay: qHTS profiling for inhibitors of Plasmodium falciparum proliferation (AID 504749; active = well fitted curve in the direction sought with a large enough effect; an effect the other way counts as inactive or inconclusive; also: nearly all actives have a fitted effect of over 60% in size; also: potency is read from the fitted curve at half-maximal effect;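 as to activity, negative = inhibition: 0% = DMSO vehicle and full inhibition = artemisinin control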); settings: P. falciparum in erythrocytes, SYBR Green DNA, 72 h; series mostly up to 28.7 µM
How it was run: (§1)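 P. falciparum-infected erythrocytes (0.3% parasitemia, 2.5% hematocrit) incubated with compound 72 h at 37 C, 5% CO2. Parasite DNA detected by SYBR Green after lysis, overnight at room temperature; normalised to 0.29 uM artemisinin and DMSO.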

CP262 = assay: as above; settings: P. falciparum in erythrocytes, SYBR Green DNA, 72 h; series mostly up to 28.7 µM
How it was run: as §1

CP297 = assay: as above; settings: P. falciparum in erythrocytes, SYBR Green DNA, 72 h; series mostly up to 28.7 µM
How it was run: as §1

CP335 = assay: as above; settings: P. falciparum in erythrocytes, SYBR Green DNA, 72 h; series mostly up to 28.7 µM
How it was run: as §1

Dd2 = assay: as above; settings: P. falciparum in erythrocytes, SYBR Green DNA, 72 h; series mostly up to 28.7 µM
How it was run: as §1

TAB109 = assay: as above; settings: P. falciparum in erythrocytes, SYBR Green DNA, 72 h; series mostly up to 28.7 µM
How it was run: as §1

W2 = assay: as above; settings: P. falciparum in erythrocytes, SYBR Green DNA, 72 h; series mostly up to 28.7 µM
How it was run: as §1

[12] = target: Glucocorticoid receptor (Homo sapiens) (UniProt P04150); assay: GR-GFP Redistribution (AID 450;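 active = compounds whose dose series gives a full or clear partial fitted curve of increased nuclear translocation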; also: potency is read from the fitted curve at half-maximal effect)
[13] = qHTS Assay for Identification of Small Molecule Agonists for Hypoxia Response Element Signaling Pathway (AID 914; active = well fitted activation curve with a large enough effect in the signal ratio, with a control signal flat, not every such curve was filed as active; the % refers to the signal ratio; also: potency is read from the fitted curve at half-maximal effect; as to activation: % of control where 0% means no effect); settings: ME-180 (cervical carcinoma) HRE-bla reporter, beta-lactamase ratio, CoCl2, 17 h; activation: hits give high values
How it was run: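 In Opti-MEM containing 0.5% dialyzed FBS and 10 mM HEPES, ME-180 HRE-bla cells received a compound titration and EC50 CoCl2. They were incubated 17 hours, then CCF4-loaded 2.5 hours at room temperature before ratio reading.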

[14] = target: Guanine nucleotide-binding protein G(i) subunit alpha-1 (Homo sapiens) (UniProt P63096); assay: qHTS Assay for Inhibitors of RGS12 GoLoco Motif Activity (Green Fluorophore) (AID 879; active = well fitted curve in the direction sought with a large enough effect; an effect the other way counts as inactive or inconclusive;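 also: 0% = labeled peptide with Gαi1 and full inhibition = labeled peptide alone without protein; negative values mean loss of peptide binding seen as reduced polarization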)
How it was run: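 Fluorescence polarization assay: 50 nM Gαi1 with 10 nM FITC-labeled RGS12 GoLoco peptide in 10 mM Tris pH 7.5, 150 mM NaCl, 0.1 mM GDP, 0.05% NP40, 10 min at room temperature with compound.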

[15] = qHTS Assay for Identification of Small Molecule Agonists for Thrombopoietin (TPO) Signaling Pathway (AID 917; active = well fitted curve in the direction sought with a large enough effect; an effect the other way counts as inactive or inconclusive; also: % is scaled to controls: 0 for no effect and ±100 for the full control effect)
How it was run: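 Murine Ba/F3 cells expressing human TPO receptor and GPIIb-promoter luciferase, IL-3-starved overnight, given compound plus TPO at 26 pM (EC50). After 24 h at 37 C, 5% CO2, luminescence read.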

[16] = target: Muscarinic acetylcholine receptor M1 (Rattus norvegicus) (UniProt P08482); assay: qHTS Assay for Antagonists of Acetylcholine Muscarinic M1 Receptor: Measurement of IP-One Response (AID 944; active = well fitted curve in the direction sought with a large enough effect; an effect the other way counts as inactive or inconclusive; also: nearly all actives have a fitted effect of over 75% in size)
How it was run: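 CHO cells stably expressing rat M1, pretreated 10 min with compound, then stimulated 30 min with carbachol at EC80 (200 nM) in LiCl-containing buffer pH 7.4; IP1 accumulation read by HTRF competition (665/620 nm).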

[17] = target: Pyruvate kinase (Leishmania mexicana) (UniProt Q27686); assay: qHTS Validation Assay for Inhibitors of Leishmania Mexicana Pyruvate Kinase (AID 945; active = well fitted curve in the direction sought with a large enough effect; an effect the other way counts as inactive or inconclusive;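 also: 0% = DMSO only neutral control wells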)
How it was run: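 An endpoint luciferase assay: 0.2 nM LmPYK E451W turns over 0.5 mM PEP with 0.1 mM ADP for 1 h at room temperature, pH 7.2, before PKLight addition. Values are normalized to DMSO-only wells.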

[18] = target: Pyruvate kinase PKM (Homo sapiens) (UniProt P14618); assay: qHTS Assay for Activators of Human Muscle Pyruvate Kinase (AID 954; active = well fitted curve in the direction sought with a large enough effect, not every such curve was filed as active;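 also: 0% = uninhibited enzyme and -100% = no enzyme or full thiadiazolimine inhibition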)
How it was run: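 Purified human PKM2 (0.1 nM) with 0.5 mM PEP (Km) and 0.1 mM ADP in 50 mM imidazole pH 7.2, KCl, MgCl2, 1 h at room temperature; ATP formed read by coupled luciferase luminescence. Normalized to no-enzyme/110 uM thiadiazolimine inhibition; 0.3 nM enzyme column for activation.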

[19] = target: Alpha-galactosidase A (Homo sapiens) (UniProt P06280); assay: Counterscreen for Glucocerebrosidase Inhibitors: qHTS Assay for Human alpha-Galactosidase at pH 4.5 (AID 992; active = well fitted curve in the direction sought with a large enough effect; an effect the other way counts as inactive or inconclusive; also: 0% is about no effect)
How it was run: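 Human enzyme (2 nM) with 80 uM 4-methylumbelliferyl alpha-D-galactopyranoside in 50 mM citric acid, 0.005% Tween-20, pH 4.5, 20 min at room temperature. Compounds 0.7 nM–77 uM; fluorescence Ex 365/Em 440 after pH 10 stop; AC50 from Hill fits.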

[20] = target: alpha-glucosidase (Oryza sativa, rice) (UniProt Q653V4); assay: Counterscreen for Glucocerebrosidase Inhibitors: qHTS Assay for Rice alpha-Glucosidase at pH 5.0 (AID 997; active = well fitted curve in the direction sought with a large enough effect; an effect the other way counts as inactive or inconclusive;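 also: 0% = full activity with enzyme and -100% = basal without enzyme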)
How it was run: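 Rice alpha-glucosidase (4 nM final) with 400 uM 4-methylumbelliferyl-alpha-D-glucopyranoside in citrate buffer pH 5.0, 20 min at room temperature, stopped at pH 10; fluorescence 365/440 nm, compounds 0.7 nM–77 uM, AC50 from Hill fits.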

Sequence of Glucocorticoid receptor (Homo sapiens) (P04150 whole entry, looked up): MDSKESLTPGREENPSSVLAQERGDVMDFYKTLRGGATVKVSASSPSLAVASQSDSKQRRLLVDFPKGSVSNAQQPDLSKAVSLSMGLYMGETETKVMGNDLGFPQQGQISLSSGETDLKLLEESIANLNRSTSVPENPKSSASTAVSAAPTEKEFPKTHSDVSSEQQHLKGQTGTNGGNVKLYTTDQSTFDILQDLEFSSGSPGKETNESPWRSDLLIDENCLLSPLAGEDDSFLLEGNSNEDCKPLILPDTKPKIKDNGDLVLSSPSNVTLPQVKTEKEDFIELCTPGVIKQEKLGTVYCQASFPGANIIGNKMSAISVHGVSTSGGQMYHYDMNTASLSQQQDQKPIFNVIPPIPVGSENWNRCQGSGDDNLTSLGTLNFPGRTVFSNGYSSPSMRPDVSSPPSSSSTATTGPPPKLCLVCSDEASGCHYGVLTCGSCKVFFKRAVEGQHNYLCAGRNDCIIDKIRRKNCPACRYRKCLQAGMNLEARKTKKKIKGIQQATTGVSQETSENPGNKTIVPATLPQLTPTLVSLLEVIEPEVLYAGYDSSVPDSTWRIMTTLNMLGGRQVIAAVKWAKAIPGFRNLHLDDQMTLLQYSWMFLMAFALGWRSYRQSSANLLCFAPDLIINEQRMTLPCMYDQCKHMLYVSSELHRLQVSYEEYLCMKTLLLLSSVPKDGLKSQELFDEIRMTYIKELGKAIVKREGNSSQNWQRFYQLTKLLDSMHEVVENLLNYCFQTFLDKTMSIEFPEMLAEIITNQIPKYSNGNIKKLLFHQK
Sequence of Ubiquitin carboxyl-terminal hydrolase 1 (Homo sapiens) (O94782 whole entry, looked up): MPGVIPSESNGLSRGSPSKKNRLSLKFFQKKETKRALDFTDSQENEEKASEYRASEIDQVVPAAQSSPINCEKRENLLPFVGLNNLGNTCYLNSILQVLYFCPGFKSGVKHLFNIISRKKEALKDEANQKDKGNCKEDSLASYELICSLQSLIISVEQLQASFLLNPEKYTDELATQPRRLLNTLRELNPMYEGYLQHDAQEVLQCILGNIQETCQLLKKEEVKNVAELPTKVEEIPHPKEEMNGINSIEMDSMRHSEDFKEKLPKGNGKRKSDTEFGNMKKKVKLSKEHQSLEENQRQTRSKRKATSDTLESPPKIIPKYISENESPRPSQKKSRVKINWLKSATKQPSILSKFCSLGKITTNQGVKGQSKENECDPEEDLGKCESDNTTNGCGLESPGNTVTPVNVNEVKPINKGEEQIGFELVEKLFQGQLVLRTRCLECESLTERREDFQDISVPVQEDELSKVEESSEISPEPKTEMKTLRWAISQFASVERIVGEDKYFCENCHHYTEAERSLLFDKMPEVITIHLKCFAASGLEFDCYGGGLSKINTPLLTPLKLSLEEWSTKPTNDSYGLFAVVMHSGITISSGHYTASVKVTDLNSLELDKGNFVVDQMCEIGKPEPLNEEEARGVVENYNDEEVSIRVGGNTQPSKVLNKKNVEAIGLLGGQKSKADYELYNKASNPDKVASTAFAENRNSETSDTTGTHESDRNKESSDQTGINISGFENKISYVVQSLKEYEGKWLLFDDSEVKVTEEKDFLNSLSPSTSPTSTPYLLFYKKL
Sequence of 3',5'-cyclic-AMP phosphodiesterase 4B (Homo sapiens) (Q07343 whole entry, looked up): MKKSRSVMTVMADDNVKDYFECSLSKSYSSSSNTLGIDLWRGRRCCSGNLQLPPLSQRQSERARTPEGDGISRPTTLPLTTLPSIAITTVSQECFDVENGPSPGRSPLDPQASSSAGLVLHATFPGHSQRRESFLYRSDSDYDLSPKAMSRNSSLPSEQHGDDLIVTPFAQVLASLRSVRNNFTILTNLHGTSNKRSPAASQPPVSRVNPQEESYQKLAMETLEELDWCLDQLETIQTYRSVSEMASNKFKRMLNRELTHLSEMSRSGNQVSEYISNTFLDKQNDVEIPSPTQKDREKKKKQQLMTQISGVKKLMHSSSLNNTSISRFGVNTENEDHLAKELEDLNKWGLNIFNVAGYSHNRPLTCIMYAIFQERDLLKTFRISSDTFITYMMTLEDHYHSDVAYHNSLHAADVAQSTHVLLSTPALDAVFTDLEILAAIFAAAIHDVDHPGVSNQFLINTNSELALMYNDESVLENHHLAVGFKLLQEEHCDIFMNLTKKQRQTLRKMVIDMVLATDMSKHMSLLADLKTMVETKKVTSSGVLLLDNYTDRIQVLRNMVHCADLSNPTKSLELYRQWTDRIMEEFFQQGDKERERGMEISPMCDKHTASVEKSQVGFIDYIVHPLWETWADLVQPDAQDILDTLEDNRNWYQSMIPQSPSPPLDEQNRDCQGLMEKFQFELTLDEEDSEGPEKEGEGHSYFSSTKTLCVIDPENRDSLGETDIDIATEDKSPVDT
Sequence of Alpha-galactosidase A (Homo sapiens) (P06280 whole entry, looked up): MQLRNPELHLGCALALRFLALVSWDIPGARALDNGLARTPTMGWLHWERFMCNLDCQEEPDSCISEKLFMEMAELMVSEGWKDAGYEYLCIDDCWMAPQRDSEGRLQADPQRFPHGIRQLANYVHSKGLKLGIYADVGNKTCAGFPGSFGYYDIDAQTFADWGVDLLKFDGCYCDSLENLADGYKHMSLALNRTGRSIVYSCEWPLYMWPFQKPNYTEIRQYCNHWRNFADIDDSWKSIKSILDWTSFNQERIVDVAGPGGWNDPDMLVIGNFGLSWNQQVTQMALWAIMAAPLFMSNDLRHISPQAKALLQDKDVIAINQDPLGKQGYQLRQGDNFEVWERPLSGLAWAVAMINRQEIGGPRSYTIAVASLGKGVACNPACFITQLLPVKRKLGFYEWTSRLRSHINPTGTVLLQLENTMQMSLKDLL
Sequence of ATP-dependent 6-phosphofructokinase (Trypanosoma brucei brucei) (O15648 whole entry, looked up): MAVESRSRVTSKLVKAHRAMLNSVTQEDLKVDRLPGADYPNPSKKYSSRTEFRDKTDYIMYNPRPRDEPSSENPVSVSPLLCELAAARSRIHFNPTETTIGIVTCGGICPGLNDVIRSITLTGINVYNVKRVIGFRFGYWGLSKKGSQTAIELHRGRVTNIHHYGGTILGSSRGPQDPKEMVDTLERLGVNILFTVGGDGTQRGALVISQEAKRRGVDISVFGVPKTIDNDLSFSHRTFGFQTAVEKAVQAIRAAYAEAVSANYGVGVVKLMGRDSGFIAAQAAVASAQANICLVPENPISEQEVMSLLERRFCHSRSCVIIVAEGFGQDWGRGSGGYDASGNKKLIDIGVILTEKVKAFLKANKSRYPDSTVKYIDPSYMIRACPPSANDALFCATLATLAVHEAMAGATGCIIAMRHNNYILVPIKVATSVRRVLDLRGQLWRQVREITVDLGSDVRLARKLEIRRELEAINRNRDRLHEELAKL
Sequence of Guanine nucleotide-binding protein G(i) subunit alpha-1 (Homo sapiens) (P63096 whole entry, looked up): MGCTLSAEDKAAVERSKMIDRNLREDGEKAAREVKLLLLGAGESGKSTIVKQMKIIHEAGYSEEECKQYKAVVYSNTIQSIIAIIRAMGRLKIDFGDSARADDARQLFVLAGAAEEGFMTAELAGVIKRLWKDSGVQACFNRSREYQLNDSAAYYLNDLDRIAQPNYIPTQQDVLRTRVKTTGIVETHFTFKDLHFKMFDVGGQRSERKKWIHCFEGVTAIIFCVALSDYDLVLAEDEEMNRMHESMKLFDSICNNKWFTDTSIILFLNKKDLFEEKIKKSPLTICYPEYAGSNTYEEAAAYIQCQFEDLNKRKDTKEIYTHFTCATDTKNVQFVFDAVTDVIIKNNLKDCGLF
Sequence of Pyruvate kinase (Leishmania mexicana) (Q27686 2-499 E452W): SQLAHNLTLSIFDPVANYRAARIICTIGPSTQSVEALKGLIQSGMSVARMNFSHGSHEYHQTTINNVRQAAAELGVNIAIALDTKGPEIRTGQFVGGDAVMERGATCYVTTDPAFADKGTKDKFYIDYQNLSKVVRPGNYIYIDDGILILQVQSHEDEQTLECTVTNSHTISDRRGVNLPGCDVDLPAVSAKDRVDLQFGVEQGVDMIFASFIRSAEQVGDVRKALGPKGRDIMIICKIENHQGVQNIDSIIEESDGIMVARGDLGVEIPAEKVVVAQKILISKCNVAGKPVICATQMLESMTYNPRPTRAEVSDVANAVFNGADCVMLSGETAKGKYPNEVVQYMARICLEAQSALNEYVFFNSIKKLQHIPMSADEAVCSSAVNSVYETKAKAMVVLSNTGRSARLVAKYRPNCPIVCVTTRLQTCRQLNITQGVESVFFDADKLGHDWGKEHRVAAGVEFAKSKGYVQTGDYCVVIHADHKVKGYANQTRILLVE
Sequence of Luciferin 4-monooxygenase (Photinus pyralis) (P08659 whole entry, looked up): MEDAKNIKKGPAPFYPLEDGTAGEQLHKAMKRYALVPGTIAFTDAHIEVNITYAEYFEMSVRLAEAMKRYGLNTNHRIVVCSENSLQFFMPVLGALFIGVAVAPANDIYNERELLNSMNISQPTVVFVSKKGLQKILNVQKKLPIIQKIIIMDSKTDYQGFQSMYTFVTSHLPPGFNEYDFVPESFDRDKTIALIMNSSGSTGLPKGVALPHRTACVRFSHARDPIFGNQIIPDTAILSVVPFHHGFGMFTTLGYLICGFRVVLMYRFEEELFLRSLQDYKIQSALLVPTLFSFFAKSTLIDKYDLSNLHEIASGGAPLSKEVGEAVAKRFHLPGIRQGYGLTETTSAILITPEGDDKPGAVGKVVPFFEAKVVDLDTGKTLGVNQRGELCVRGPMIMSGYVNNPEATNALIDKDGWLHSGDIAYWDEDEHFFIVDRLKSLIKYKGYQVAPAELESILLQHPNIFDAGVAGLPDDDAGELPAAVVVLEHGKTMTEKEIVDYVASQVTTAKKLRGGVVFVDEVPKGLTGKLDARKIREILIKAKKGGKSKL

CCC[C@H]1C[C@H](C(=O)N[C@@H]([C@H]2O[C@@H](SC)[C@@H](O)[C@@H](O)[C@@H]2O)[C@H](C)Cl)N(C)C1
activity change, negative = inhibition [1]: -4.04% | activity change, negative = inhibition [2]: 0.269% | activity, negative = inhibition [3]: 1.36% | Potency [4]: inactive | Potency [5]: inactive | Potency [6]: inactive | Potency [7]: inactive | Potency [8]: inactive | Potency [9]: inactive | Potency [10]: inactive | Potency [11]: inactive | Potency (ATS189): inactive | Potency (CP262): 0.0151 µM (active) | Potency (CP297): 0.0601 µM (active) | Potency (CP335): 0.0601 µM (active) | Potency (Dd2): 0.0447 µM (active) | Potency (TAB109): 0.0316 µM (active) | Potency (W2): 0.0426 µM (active)

CC1(C)CC(=O)c2cc(C(=O)N3CCCC(C)(C)C3)c(=O)n(-c3ccccc3)c2C1
activity change, negative = inhibition [1]: 8.53% | activity change, negative = inhibition [2]: -0.00696% | activity, negative = inhibition [3]: -7.18% | Potency [12]: > 20.6 µM | Potency [13]: 3.98 µM (active)

O=C(COc1ccccc1)Nc1ccc(-c2nnc(-c3ccco3)o2)cc1
activity change, negative = inhibition [1]: 6.06% | activity change, negative = inhibition [2]: 7.57% | Potency [12]: > 20.6 µM

CCCSc1nc(C)c(CC(=O)O)c(=O)[nH]1
activity change, negative = inhibition [1]: -6.75% | activity change, negative = inhibition [2]: 13% | activity, negative = inhibition [3]: -1.03% | Potency [12]: > 20.6 µM | activation [13]: 11%

CCCC(=O)N(Cc1cc2ccccc2[nH]c1=O)c1ccccc1OC
activity change, negative = inhibition [1]: -6.44% | activity change, negative = inhibition [2]: 22.4% | activity, negative = inhibition [3]: 5.08% | Potency [12]: > 20.6 µM | activation [13]: -13.3%

O=C1CC(c2ccccc2)n2nc(NS(=O)(=O)c3ccccc3)nc2N1 (stereo not given)
activity change, negative = inhibition [1]: 22.4% | activity change, negative = inhibition [2]: -10.9% | Potency [12]: > 20.6 µM

O=C(NC[C@@H]1CCCCN1)c1cc(OCC(F)(F)F)ccc1OCC(F)(F)F
activity change, negative = inhibition [1]: -1.96% | activity change, negative = inhibition [2]: -7.71% | activity, negative = inhibition [3]: 4.72% | Potency [4]: inactive | Potency [7]: inactive

COc1ccc(C2CC(=O)c3sc(N)nc3C2)cc1 (stereo not given)
activity change, negative = inhibition [1]: -9.21% | activity change, negative = inhibition [2]: 5.45% | activity, negative = inhibition [3]: 3.6% | Potency [12]: > 20.6 µM | activation [13]: -11%

CCN1CCC[C@@H]1CNC(=O)c1c(O)c(Cl)cc(Cl)c1OC
activity change, negative = inhibition [1]: 10.6% [at 38 µM] | activity change, negative = inhibition [2]: 2.12% [at 38 µM] | activity, negative = inhibition [3]: -20.4% [at 38 µM] | Potency [5]: inactive | outcome [14]: inactive | Potency [15]: inactive | Potency [16]: inactive | Potency [17]: inactive | outcome [18]: inactive | outcome [19]: inactive | outcome [20]: inactive

Reference: PubChem BioAssay (NCATS)
